Experimental data as given in PubChem BioAssay (EPA / NIEHS).
Where “and” joins values, the source holds several entries; their conditions need not be identical. Equal entries are not always repeated. More than one record can exist for a structure, and the calls need not agree. Calls of active or inactive are those of the source. The calls were made as follows: active = hit-call score of the fitted dose curve at least 0.9, where 1 is the maximum; inactive = score below 0.9.

Key:
[1] = APR_HepG2_CellLoss_72hr: Apredica 72-hour HepG2 Assay for Cell Loss (AID 2282915); details: high-content imaging
In short: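 HepG2 cells exposed 72 h to compound at 0.39–200 uM (10 concentrations, duplicate) in 0.5% DMSO. Fixed with 3.7% formaldehyde and Hoechst 33342-stained. Imaged at 20x; nuclear count gives cell number, fitted bidirectionally versus DMSO.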

[2] = APR_HepG2_P-H2AX_72hr: Apredica 72-hour HepG2 Assay for H2AX Phosphorylation (AID 2282916); details: imaging, actives raise or lower the signal;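 also: phospho-histone H2A.x immunostain intensity per cell marking DNA damage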
In short: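 HepG2; cpd 0.39–200 uM ×10 conc, duplicates; 0.5% DMSO; 72 hr. Fix 3.7% formaldehyde 30 min RT, 0.5% Triton X-100 10 min. Anti-phospho-H2A.x 1:200 + Hoechst 2 ug/mL, 60 min RT; ArrayScan imaging.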

[3] = APR_HepG2_MitoMembPot_72hr: Apredica 72-hour HepG2 Assay for Mitochondrial Membrane Potential (AID 2282917); details: imaging, actives raise or lower the signal
In short: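 HepG2 cells dosed 72 hr with compound at 0.39–200 uM in duplicate, 0.5% v/v DMSO final. Mitochondria stained with 250 nM MitoTracker Red CMXRos for 30 min before formaldehyde fixation, imaged by high-content fluorescence; bidirectional fit versus DMSO.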

[4] = APR_HepG2_MitoticArrest_72hr: Apredica 72-hour HepG2 Assay for Mitotic Arrest (AID 2282918); details: high-content imaging, actives raise or lower the signal
In short: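 High-content imaging of fixed human HepG2 cells after 72 h compound exposure (0.39–200 uM, duplicates, 0.5% DMSO); mitotic arrest scored from phospho-histone H3 and nuclear Hoechst staining relative to DMSO.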

[5] = APR_HepG2_MicrotubuleCSK_72hr: Apredica 72-hour HepG2 Assay for Microtubule CSK Stabilty (AID 2282919); details: HepG2 microtubule cytoskeleton, high-content imaging, actives raise or lower the signal
In short: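 HepG2 cells were exposed 72 hr to compound at 0.39–200 uM in duplicate (0.5% DMSO final), then fixed and permeabilized. Alpha-tubulin immunofluorescence was imaged by high-content microscopy, with bidirectional fitting against DMSO and taxol as positive control.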

[6] = APR_HepG2_StressKinase_72hr: Apredica 72-hour HepG2 Assay for Stress Kinase (AID 2282921); details: HepG2 stress kinase (phospho-c-Jun) imaging, actives raise or lower the signal
In short: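 Dose 0.39–200 uM (10 pts, duplicate), 0.5% DMSO; 72 h; fix 3.7% formaldehyde 30 min RT; Triton permeabilize; anti-phospho-c-Jun/Cy3 + Hoechst 60 min RT; image 20x; fit gain/loss vs DMSO.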

[7] = APR_HepG2_StressKinase_24hr: Apredica 24-hour HepG2 Assay for Stress Kinase (AID 2282922); details: HepG2 stress kinase (phospho-c-Jun) imaging, actives raise or lower the signal
In short: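 HepG2 cells exposed 24 h to 0.39–200 uM compound in duplicate (0.5% v/v DMSO final). Cells fixed in 3.7% formaldehyde, permeabilized and immunostained for phospho-c-Jun; read by high-content fluorescence imaging, fitted bidirectionally against DMSO.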

[8] = APR_HepG2_p53Act_72hr: Apredica 72-hour HepG2 Assay for p53 Activation (AID 2282923); details: high-content imaging, actives raise or lower the signal;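 also: average cellular p53 protein immunofluorescence intensity in HepG2 cells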
In short: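 10-pt conc. 0.39–200 uM, duplicate, 0.5% DMSO; 72 hr exposure; 3.7% formaldehyde fix, 0.5% Triton perm; sheep anti-p53/Cy5 + Hoechst; ArrayScan 20x, 6 images/well; gain/loss fit vs DMSO.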

[9] = APR_HepG2_MitoMass_72hr: Apredica 72-hour HepG2 Assay for Mitochondrial Mass (AID 2282924); details: high-content imaging, actives raise or lower the signal;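 also: MitoTracker Red CMXRos stain intensity per cell imaged as mitochondrial mass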
In short: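 HepG2 cells dosed 72 hr at 0.39–200 uM (0.5% DMSO), in duplicate. MitoTracker Red CMXRos 250 nM loaded 30 min before formaldehyde fixation; high-content fluorescence imaging, bidirectional fit versus DMSO.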

CC1=C(C(=O)Nc2ccccc2)SCCO1
outcome [1]: inactive | outcome [2]: inactive | outcome [3]: inactive | outcome [4]: inactive | outcome [5]: inactive | outcome [6]: inactive | outcome [7]: inactive | outcome [8]: inactive | outcome [9]: inactive

CC(Oc1ccc(Cl)cc1Cl)C(=O)O (configuration not stated)
outcome [1]: inactive | outcome [2]: inactive | outcome [3]: inactive | outcome [4]: inactive | outcome [5]: inactive | outcome [6]: inactive | outcome [7]: inactive | outcome [8]: inactive | outcome [9]: inactive

Cc1c(F)c(F)c(COC(=O)C2C(/C=C(\Cl)C(F)(F)F)C2(C)C)c(F)c1F (configuration not stated)
outcome [1]: inactive | outcome [2]: inactive | outcome [3]: inactive | outcome [4]: inactive | outcome [5]: inactive | outcome [6]: inactive | outcome [7]: inactive | outcome [8]: inactive | outcome [9]: inactive

O=C(O)c1nc(Cl)ccc1Cl
outcome [1]: inactive | outcome [2]: inactive | outcome [3]: inactive | outcome [4]: inactive | outcome [5]: inactive | outcome [6]: inactive | outcome [7]: inactive | outcome [8]: inactive | outcome [9]: inactive

CNC(=S)S
AC50 [1]: 36.7 µM (active) | AC50 [2]: 11.3 µM (active) | outcome [3]: inactive | AC50 [4]: 13.5 µM (active) | AC50 [5]: 26.2 µM (active) | outcome [6]: inactive | outcome [7]: inactive | outcome [8]: inactive | outcome [9]: inactive

O=C(Nc1ccccc1)Nc1ccnc(Cl)c1
AC50 [1]: 53.8 µM (active) | outcome [2]: inactive | AC50 [3]: 3.46 µM (active) | outcome [4]: inactive | AC50 [5]: 32.5 µM (active) | outcome [6]: inactive | outcome [7]: inactive | outcome [8]: inactive | outcome [9]: inactive

Cc1ccc(-c2c(Cl)nc(C#N)n2S(=O)(=O)N(C)C)cc1
AC50 [1]: 65.4 µM (active) | AC50 [2]: 104 µM (active) | outcome [3]: inactive | outcome [4]: inactive | AC50 [5]: 65.3 µM (active) | outcome [6]: inactive | outcome [7]: inactive | outcome [8]: inactive | outcome [9]: inactive

O=C(O)COc1nc(Cl)c(Cl)cc1Cl
outcome [1]: inactive | outcome [2]: inactive | outcome [3]: inactive | outcome [4]: inactive | outcome [5]: inactive | outcome [6]: inactive | outcome [7]: inactive | outcome [8]: inactive | outcome [9]: inactive

N#CC(CCc1ccc(Cl)cc1)(Cn1cncn1)c1ccccc1 (configuration not stated)
outcome [1]: inactive | outcome [2]: inactive | outcome [3]: inactive | outcome [4]: inactive | outcome [5]: inactive | outcome [6]: inactive | outcome [7]: inactive | outcome [8]: inactive | outcome [9]: inactive

C=CCC1=C(C)[C@@H](OC(=O)[C@@H]2[C@@H](C=C(C)C)C2(C)C)CC1=O
AC50 [1]: 102 µM (active) | outcome [2]: inactive | outcome [3]: inactive | AC50 [4]: 67.4 µM (active) | AC50 [5]: 79.5 µM (active) | outcome [6]: inactive | outcome [7]: inactive | AC50 [8]: 107 µM (active) | outcome [9]: inactive

CCc1nn(C)c(C(=O)NCc2ccc(C(C)(C)C)cc2)c1Cl
AC50 [1]: 20.7 µM (active) | outcome [2]: inactive | outcome [3]: inactive | outcome [4]: inactive | AC50 [5]: 0.0488 µM (active) | outcome [6]: inactive | outcome [7]: inactive | outcome [8]: inactive | outcome [9]: inactive

COc1ccc(C(c2ccc(OC)cc2)C(Cl)(Cl)Cl)cc1
AC50 [1]: 72.7 µM (active) | AC50 [2]: 98.2 µM (active) | outcome [3]: inactive | AC50 [4]: 65 µM (active) | AC50 [5]: 71 µM (active) | outcome [6]: inactive | outcome [7]: inactive | AC50 [8]: 76.4 µM (active) | outcome [9]: inactive

CCOC(=O)CC(SP(=S)(OC)OC)C(=O)OCC (configuration not stated)
AC50 [1]: 109 µM (active) | outcome [2]: inactive | outcome [3]: inactive | outcome [4]: inactive | outcome [5]: inactive | outcome [6]: inactive | outcome [7]: inactive | outcome [8]: inactive | outcome [9]: inactive

C#CCOS(=O)OC1CCCCC1Oc1ccc(C(C)(C)C)cc1 (configuration not stated)
AC50 [1]: 3.12 µM (active) | outcome [2]: inactive | AC50 [3]: 3.43 µM (active) | outcome [4]: inactive | AC50 [5]: 2.25 µM (active) | outcome [6]: inactive | outcome [7]: inactive | outcome [8]: inactive | outcome [9]: inactive

CCCCOC(=O)c1ccccc1C(=O)OCCCC
outcome [1]: inactive | outcome [2]: inactive | outcome [3]: inactive | outcome [4]: inactive | outcome [5]: inactive | outcome [6]: inactive | outcome [7]: inactive | outcome [8]: inactive | outcome [9]: inactive

Cc1cc(Cl)ccc1OCC(=O)O
outcome [1]: inactive | outcome [2]: inactive | outcome [3]: inactive | outcome [4]: inactive | outcome [5]: inactive | outcome [6]: inactive | outcome [7]: inactive | outcome [8]: inactive | outcome [9]: inactive

CCOc1cc(Oc2ccc(C(F)(F)F)cc2Cl)ccc1[N+](=O)[O-]
AC50 [1]: 31.5 µM (active) | outcome [2]: inactive | outcome [3]: inactive | AC50 [4]: 45 µM (active) | AC50 [5]: 19.8 µM (active) | outcome [6]: inactive | outcome [7]: inactive | outcome [8]: inactive | outcome [9]: inactive

Fc1ccc(Oc2ccnc3cc(Cl)cc(Cl)c23)cc1
AC50 [1]: 76.2 µM (active) | outcome [2]: inactive | outcome [3]: inactive | outcome [4]: inactive | outcome [5]: inactive | outcome [6]: inactive | outcome [7]: inactive | outcome [8]: inactive | outcome [9]: inactive

CO/C=C(/C(=O)OC)c1ccccc1Oc1cc(Oc2ccccc2C#N)ncn1
AC50 [2]: 53.2 µM (active) and 42.2 µM (active) | outcome [2]: inactive | AC50 [3]: 164 µM (active) | outcome [3]: inactive | AC50 [4]: 13.9 µM (active) and 24.7 µM (active) and 31 µM (active) | outcome [4]: inactive | outcome [5]: inactive | AC50 [6]: 36 µM (active) | outcome [6]: inactive | outcome [7]: inactive | AC50 [8]: 50.7 µM (active) and 53 µM (active) and 50.6 µM (active) | outcome [8]: inactive | AC50 [9]: 1.68 µM (active) and 3.44 µM (active) | outcome [9]: inactive

CN(C)C(=S)SSC(=S)N(C)C
AC50 [1]: 0.153 µM (active) | AC50 [2]: 0.0895 µM (active) | outcome [3]: inactive | AC50 [4]: 19.8 µM (active) | AC50 [5]: 3.39 µM (active) | outcome [6]: inactive | outcome [7]: inactive | outcome [8]: inactive | outcome [9]: inactive

N#Cc1cc(Br)c(O)c(Br)c1
AC50 [1]: 101 µM (active) | outcome [2]: inactive | outcome [3]: inactive | outcome [4]: inactive | outcome [5]: inactive | outcome [6]: inactive | outcome [7]: inactive | outcome [8]: inactive | outcome [9]: inactive

CCNc1nc(Cl)nc(NCC)n1
outcome [1]: inactive | outcome [2]: inactive | outcome [3]: inactive | outcome [4]: inactive | outcome [5]: inactive | outcome [6]: inactive | outcome [7]: inactive | outcome [8]: inactive | outcome [9]: inactive

OC(c1ccc(Cl)cc1)(c1cncnc1)c1ccccc1Cl (configuration not stated)
AC50 [1]: 10.4 µM (active) | outcome [2]: inactive | outcome [3]: inactive | outcome [4]: inactive | AC50 [5]: 167 µM (active) | outcome [6]: inactive | outcome [7]: inactive | outcome [8]: inactive | outcome [9]: inactive

CC1COC(Cn2cncn2)(c2ccc(Oc3ccc(Cl)cc3)cc2Cl)O1 (configuration not stated)
AC50 [1]: 10.6 µM (active) | outcome [2]: inactive | AC50 [3]: 52.6 µM (active) | outcome [4]: inactive | AC50 [5]: 32.6 µM (active) | outcome [6]: inactive | outcome [7]: inactive | outcome [8]: inactive | AC50 [9]: 60.6 µM (active)

CC(C)Oc1cc(-n2nc(C(C)(C)C)oc2=O)c(Cl)cc1Cl
AC50 [1]: 58.9 µM (active) | AC50 [2]: 82.2 µM (active) | outcome [3]: inactive | AC50 [4]: 42.6 µM (active) | AC50 [5]: 52.6 µM (active) | outcome [6]: inactive | outcome [7]: inactive | outcome [8]: inactive | outcome [9]: inactive

CCCCNC(=O)n1c(NC(=O)OC)nc2ccccc21
AC50 [1]: 8.47 µM (active) | outcome [2]: inactive | outcome [3]: inactive | outcome [4]: inactive | outcome [5]: inactive | outcome [6]: inactive | AC50 [7]: 45.6 µM (active) | outcome [8]: inactive | AC50 [9]: 13 µM (active)

COc1cnc(OC)n2nc(NS(=O)(=O)c3c(OCC(F)F)cccc3C(F)(F)F)nc12
outcome [1]: inactive | outcome [2]: inactive | outcome [3]: inactive | outcome [4]: inactive | outcome [5]: inactive | outcome [6]: inactive | outcome [7]: inactive | outcome [8]: inactive | outcome [9]: inactive

COC(=O)N(OC)c1ccccc1COc1ccn(-c2ccc(Cl)cc2)n1
AC50 [1]: 1.44 µM (active) | AC50 [2]: 25.5 µM (active) | AC50 [3]: 3.69 µM (active) | AC50 [4]: 39.9 µM (active) | AC50 [5]: 3.29 µM (active) | outcome [6]: inactive | outcome [7]: inactive | outcome [8]: inactive | outcome [9]: inactive
